Test results reported in PubChem BioAssay AID1159580 (chemical genetic matrix, 2015).
Among all 5,500 compounds or so, about 2,000 (36%) were called active. Another 18% or so got no clear call; they are omitted. Rule as the data show it: active = normalized growth mostly below about 0.91 (no sharp cut-off); inconclusive = no clear call, values can overlap the other calls; inactive = mostly above about 0.92. This is one part of the list.

Test: chemical genetic growth profiling, strain panel (AID 1159580);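 also: tested at 20 µM; growth read once vehicle control cultures reached saturation at 30 °C; 1 = growth at the plate median or of vehicle wells; lower values mean less growth of the strain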
Settings: growth OD

Measured: normalized growth

NNC(=O)c1ccncc1
inactive: S. cerevisiae deletion strains, locus YJR075W, strain HOC1, stronger effect = lower value 1.01 | S. cerevisiae deletion strains, locus YKL009W, strain mrt4, stronger effect = lower value 0.98 | S. cerevisiae deletion strains, locus YKL068W, stronger effect = lower value 0.992 | S. cerevisiae deletion strains, locus YKL085W, strain MDH1 (second series), stronger effect = lower value 0.991 | S. cerevisiae deletion strains, locus YKL085W, strain MDH1, stronger effect = lower value 0.991 | S. cerevisiae deletion strains, locus YKL160W, strain elf1, stronger effect = lower value 1.04 | S. cerevisiae deletion strains, locus YKL190W, strain CNB1, stronger effect = lower value 0.992 | S. cerevisiae deletion strains, locus YKR001C, strain vps1, stronger effect = lower value 0.993 | S. cerevisiae deletion strains, locus YKR026C, strain gcn3, stronger effect = lower value 1.01 | S. cerevisiae deletion strains, locus YKR091W, strain srl3, stronger effect = lower value 1 | S. cerevisiae deletion strains, locus YLL001W, strain dnm1, stronger effect = lower value 1.03 | S. cerevisiae deletion strains, locus YLL026W, stronger effect = lower value 1.03 | S. cerevisiae deletion strains, locus YLL041C, strain sdh2, stronger effect = lower value 1 | S. cerevisiae deletion strains, locus YLR027C, strain aat2, stronger effect = lower value 1.03 | S. cerevisiae deletion strains, locus YLR039C, strain RIC1, stronger effect = lower value 1.05 | S. cerevisiae deletion strains, locus YLR058C, strain SHM2, stronger effect = lower value 1.01 | S. cerevisiae deletion strains, locus YLR102C, strain apc9, stronger effect = lower value 0.998 | S. cerevisiae deletion strains, locus YLR113W, strain HOG1, stronger effect = lower value 1.01 | S. cerevisiae deletion strains, locus YLR221C, strain rsa3, stronger effect = lower value 0.986 | S. cerevisiae deletion strains, locus YLR258W, strain gsy2, stronger effect = lower value 0.99 | S. cerevisiae deletion strains, locus YLR262C, strain YPT6 (second series), stronger effect = lower value 1.03 | S. cerevisiae deletion strains, locus YLR262C, strain YPT6, stronger effect = lower value 1.01 | S. cerevisiae deletion strains, locus YLR268W, strain sec22, stronger effect = lower value 0.991 | S. cerevisiae deletion strains, locus YLR320W, strain mms22, stronger effect = lower value 0.986 | S. cerevisiae deletion strains, locus YLR330W, strain CHS5, stronger effect = lower value 1.01 | S. cerevisiae deletion strains, locus YLR342W, strain FKS1 (second series), stronger effect = lower value 1.01 | S. cerevisiae deletion strains, locus YLR342W, strain FKS1, stronger effect = lower value 1.02 | S. cerevisiae deletion strains, locus YLR357W, strain rsc2, stronger effect = lower value 0.998 | S. cerevisiae deletion strains, locus YLR370C, strain arc18, stronger effect = lower value 1.02 | S. cerevisiae deletion strains, locus YLR371W, strain rom2, stronger effect = lower value 0.988 | S. cerevisiae deletion strains, locus YLR384C, strain iki3, stronger effect = lower value 1.01 | S. cerevisiae deletion strains, locus YLR418C, strain cdc73, stronger effect = lower value 0.964 | S. cerevisiae deletion strains, locus YML016C, strain PPZ1, stronger effect = lower value 1.01 | S. cerevisiae deletion strains, locus YML032C, strain rad52, stronger effect = lower value 0.995 | S. cerevisiae deletion strains, locus YML120C, strain ndi1, stronger effect = lower value 1.06 | S. cerevisiae deletion strains, locus YML124C, strain tub3, stronger effect = lower value 0.988 | S. cerevisiae deletion strains, locus YMR058W, strain fet3, stronger effect = lower value 1.04 | S. cerevisiae deletion strains, locus YMR078C, strain ctf18, stronger effect = lower value 1 | S. cerevisiae deletion strains, locus YMR125W, strain sto1, stronger effect = lower value 1.02 | S. cerevisiae deletion strains, locus YMR129W, stronger effect = lower value 1 | S. cerevisiae deletion strains, locus YMR205C, strain PFK2, stronger effect = lower value 1.03 | S. cerevisiae deletion strains, locus YMR223W, strain ubp8, stronger effect = lower value 0.974 | S. cerevisiae deletion strains, locus YMR231W, strain pep5, stronger effect = lower value 0.995 | S. cerevisiae deletion strains, locus YMR307W, strain GAS1, stronger effect = lower value 0.997 | S. cerevisiae deletion strains, locus YNL067W, strain RPL9B, stronger effect = lower value 0.996 | S. cerevisiae deletion strains, locus YNL071W, strain lat1, stronger effect = lower value 0.996 | S. cerevisiae deletion strains, locus YNL153C, strain GIM3, stronger effect = lower value 1.01 | S. cerevisiae deletion strains, locus YNL183C, strain NPR1, stronger effect = lower value 0.948 | S. cerevisiae deletion strains, locus YNL209W, strain ssb2, stronger effect = lower value 1 | S. cerevisiae deletion strains, locus YNL233W, strain BNI4, stronger effect = lower value 1.01 | S. cerevisiae deletion strains, locus YNL248C, strain rpa49, stronger effect = lower value 0.988 | S. cerevisiae deletion strains, locus YNL250W, strain rad50, stronger effect = lower value 0.977 | S. cerevisiae deletion strains, locus YNL271C, strain bni1, stronger effect = lower value 0.985 | S. cerevisiae deletion strains, locus YNL298W, strain CLA4, stronger effect = lower value 0.986 | S. cerevisiae deletion strains, locus YNL307C, strain MCK1, stronger effect = lower value 0.995 | S. cerevisiae deletion strains, locus YNL322C, strain KRE1 (second series), stronger effect = lower value 1.02 | S. cerevisiae deletion strains, locus YNR049C, strain mso1, stronger effect = lower value 1.01 | S. cerevisiae deletion strains, locus YNR052C, strain pop2, stronger effect = lower value 1 | S. cerevisiae deletion strains, locus YOL012C, strain htz1 0.873 | S. cerevisiae deletion strains, locus YOL147C, strain pex11, stronger effect = lower value 0.994 | S. cerevisiae deletion strains, locus YOR001W, strain rrp6, stronger effect = lower value 1.03 | S. cerevisiae deletion strains, locus YOR061W, strain CKA2, stronger effect = lower value 1.02 | S. cerevisiae deletion strains, locus YOR069W, strain VPS5, stronger effect = lower value 1 | S. cerevisiae deletion strains, locus YOR070C, strain gyp1, stronger effect = lower value 1 | S. cerevisiae deletion strains, locus YOR080W, strain dia2, stronger effect = lower value 1.01 | S. cerevisiae deletion strains, locus YOR083W, strain WHI5, stronger effect = lower value 1 | S. cerevisiae deletion strains, locus YOR106W, strain vam3, stronger effect = lower value 1.04 | S. cerevisiae deletion strains, locus YOR136W, strain idh2, stronger effect = lower value 0.998 | S. cerevisiae deletion strains, locus YOR144C, strain elg1, stronger effect = lower value 0.994 | S. cerevisiae deletion strains, locus YOR184W, strain ser1, stronger effect = lower value 0.981 | S. cerevisiae deletion strains, locus YOR231W, strain MKK1, stronger effect = lower value 0.992 | S. cerevisiae deletion strains, locus YOR265W, strain rbl2, stronger effect = lower value 1.01 | S. cerevisiae deletion strains, locus YOR270C, strain vph1, stronger effect = lower value 1 | S. cerevisiae deletion strains, locus YOR290C, strain snf2, stronger effect = lower value 0.965 | S. cerevisiae deletion strains, locus YOR316C, strain cot1, stronger effect = lower value 0.997 | S. cerevisiae deletion strains, locus YPL051W, strain arl3, stronger effect = lower value 1.02 | S. cerevisiae deletion strains, locus YPL055C, strain LGE1, stronger effect = lower value 1.01 | S. cerevisiae deletion strains, locus YPL078C, strain atp4, stronger effect = lower value 1.06 | S. cerevisiae deletion strains, locus YPL106C, strain sse1, stronger effect = lower value 1.01 | S. cerevisiae deletion strains, locus YPL240C, strain hsp82, stronger effect = lower value 1.02 | S. cerevisiae deletion strains, locus YPL256C, strain CLN2, stronger effect = lower value 0.966 | S. cerevisiae deletion strains, locus YPR119W, strain clb2, stronger effect = lower value 0.987 | S. cerevisiae deletion strains, locus YPR141C, strain kar3, stronger effect = lower value 0.99 | S. cerevisiae deletion strains, locus YPR163C, strain tif3, stronger effect = lower value 0.987 | S. cerevisiae deletion strains, locus YPR167C, strain met16, stronger effect = lower value 0.981 | S. cerevisiae deletion strains, strain wtn01, stronger effect = lower value 0.98 | S. cerevisiae strains, strain wild type, stronger effect = lower value 1
